Rows were chosen to be rich in hits. Some 3.4% of all compounds tested hit in one or more screens of this group.
GPR151 ag – activates the human receptor GPR151. Q8TDV0. PathHunter beta-arrestin GPR151 cells, luminescence. activation, % at 11.2 µM. 650,000 tested, 1% active. AID 1508602; in the data active means activation above about 4.9%;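 further: 0% = median of compound wells and 100% = cells with positive control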
TEAD-YAP inh – TEAD-YAP interaction inhibition; HEK-TIYL cells, TEAD-Gal4/YAP UAS-luciferase luminescence; inhibition, % at 9.12 µM; 640,000 tested, 1.4% active; in the data active means inhibition above about 32%;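 further: 0% = median of test compound wells and 100% = reference inhibitor wells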
MITF inh – inhibitors of human MITF; O75030; AlphaScreen MITF homodimerization, bead proximity signal; inhibition, % at 2.6 µM; 650,000 tested, 0.91% active; AID 1259374; in the data active means inhibition above about 50%;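 further: 0% = vehicle wells with protein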
FBW7 act – human FBW7 E3 ligase activation, primary screen; AlphaScreen FBW7–phospho-cyclin E peptide binding, activator screen; normalized activity (activation), % at 26.1 µM; 650,000 tested, 0.13% active; in the data active means normalized activity above about 1.9%;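 further: purified mutant Fbw7 with reduced substrate affinity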
GPR151 confirm – confirmation of human GPR151 activators. shares compounds with GPR151 ag. GPR151 PathHunter beta-arrestin cells, luminescence, 90 min; % of EA-reagent control over plate median. activation, % at 11.2 µM. 6,700 tested, under 10 active. AID 1508609;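 active means mean percent activation across replicates above the confirmation screen cutoff of 4.91%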
GPR119 counter – GPR119 activation, counter-screen for GPR151 activators; 6,700 tested, 0.3% active; activation, % at 11.2 µM; shares compounds with GPR151 ag; GPR119 PathHunter beta-arrestin cells, luminescence, 90 min; 0 = compound-well median, 100 = enzyme-acceptor control;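 active means mean percent activation in the counterscreen above 29.09%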;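 further: counterscreen on off-target GPR119 to flag nonselective hits from the GPR151 activator screen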
Target sequence (Q8TDV5 whole entry, looked up): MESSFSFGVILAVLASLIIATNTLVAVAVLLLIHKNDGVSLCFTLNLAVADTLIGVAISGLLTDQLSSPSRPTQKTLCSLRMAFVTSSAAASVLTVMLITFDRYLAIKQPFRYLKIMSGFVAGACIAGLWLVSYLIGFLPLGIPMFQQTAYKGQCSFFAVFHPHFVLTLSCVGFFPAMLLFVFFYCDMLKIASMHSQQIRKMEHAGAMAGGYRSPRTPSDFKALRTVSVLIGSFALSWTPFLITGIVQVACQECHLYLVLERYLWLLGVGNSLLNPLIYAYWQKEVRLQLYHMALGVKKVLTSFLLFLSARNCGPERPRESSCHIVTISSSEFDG
An asterisk follows results filed as active; x = not tested or not shown; ! = repeats disagree.

SMILES	GPR151 ag	TEAD-YAP inh	MITF inh	FBW7 act	GPR151 confirm	GPR119 counter
COC(=O)c1ccc(/C=C2/C(=O)NN(c3ccc(C)c(C)c3)C2=O)cc1	5.2*	-1	13	0	0	0
Cc1cccc(Cn2nnc(C(=O)NCc3ccccc3)c2N)c1	0	13	5	0	x	x
COc1ccc(CCNC(CC(=O)Nc2ccc(Oc3ccccc3)cc2)C(=O)O)cc1 (stereo unspecified)	-1	-4	2	1	x	x
CCOc1cc(C2Nc3ccccc3NC3=C2C(=O)CC(c2ccc(OC)cc2)C3)cc(Cl)c1O (stereo unspecified)	4.9*	-15	1	0	1	14
COC(=O)c1c(C)[nH]c(C(=O)COC(=O)CCc2ccc(OC)c(OC)c2)c1C	5.7*	5	6	0	0	4
O=C(O)CCC/C=C/C[C@@H]1[C@@H](/C=C/[C@@H](O)COc2cccc(C(F)(F)F)c2)[C@H](O)C[C@@H]1O	5.1*	x	2	x	2	8
O=C1CCCc2nc(N3CCN(Cc4ccccc4)CC3)ncc21	6.9*	-6	14	0	0	8
COc1ccc(N2CCN(C(=O)CN3CCN(c4cc(Cl)ccc4C)CC3)CC2)cc1	7.2*	-3	-1	0	0	6
CN1CCCN(C(=O)C2CC23CCN(Cc2ccc(F)c(F)c2)CC3)CC1 (stereo unspecified)	-1	3	1	0	x	x
COc1cc(C2Nc3ccccc3NC3=C2C(=O)CC(c2ccc4c(c2)OCO4)C3)ccc1OC(C)=O (stereo unspecified)	17*	-8	-8	0	2	16
COc1ccc(C2C(=O)N(C3CCCC3)CC(=O)N2Cc2cccs2)cc1 (stereo unspecified)	11*	2	-2	0	1	14
Cc1nc2cnc(-c3ccc4ccccc4c3)cn2c1NC(=O)c1ccncc1	1	-6	17	0	x	x
Cc1ccc(-n2ccc3nc4c(c(N)c3c2=O)CCC4)cc1	0	-39	10	0	x	x
Cc1ccc(C(=O)C2C(c3ccccc3F)NC(=O)NC2(O)C(F)(F)F)cc1 (stereo unspecified)	6.9*	-2	-6	0	1	6
Cc1cc(NC(=O)Cn2nc(C(=O)N3CCOCC3)cc2C)c2ccccc2n1	-1	-8	-20	0	x	x
CC(=O)c1ccccc1NC(=O)CSc1n[nH]c(N)n1	8.0*	8	2	0	0	6
CC(NS(=O)(=O)c1cc(Cl)ccc1Cl)C(=O)Nc1cccc([N+](=O)[O-])c1 (stereo unspecified)	7.7*	6	0	0	1	7
COC(=O)CN(c1ccccc1OC)S(=O)(=O)c1ccc(OC)cc1	7.1*	2	-2	0	0	2
CC(NC(=O)c1cnccn1)c1nc(-c2ccc(Cl)cc2)n[nH]1 (stereo unspecified)	8.1*	2	-1	0	1	12
CC12C=CC(C)(O1)C1C(=O)N(c3ccc(-c4ccccc4)cc3)C(=O)C12 (stereo unspecified)	5.7*	-3	-13	0	-1	-15
COc1ccc(C(C)C)cc1-c1cnn2c(N3CCC(O)CC3)ccnc12	0	-20	3	0	x	x
COc1ccc(NC(=O)CN2Cc3ccccc3C2=O)cc1	0	-8	-6	0	x	x
CCOC(=O)c1c(NC(=O)CN2CCCCCC2)sc2c1CCCCC2	-1	5	2	0	x	x
FC(F)(F)c1cccc(-c2cnnc(N3CCN(c4ccccn4)CC3)n2)c1	15*	12	12	0	0	9
O=C(c1c[nH]c2ccc(S(=O)(=O)N3CCCCCC3)cc2c1=O)N1CCOCC1	11*	1	14	0	0	4
SMILES	GPR151 ag	TEAD-YAP inh	MITF inh	FBW7 act	GPR151 confirm	GPR119 counter
CNCCCC1c2ccccc2C=Cc2ccccc21	10*!	2	5	0	0	2
Cc1cc(Nc2ccc(N3CCOCC3)cc2)nc(Nc2ccc(-n3ccnc3)cc2)n1	8.9*	99*	4	0	3	63*
CCC1CN(CCNC(=O)Cn2ncc3ccccc32)Cc2cc(OC)ccc2O1 (stereo unspecified)	8.2*	-1	-1	1	1	12
Nc1ccc(C(=O)Nc2ccc(Oc3cccc(Oc4ccc(NC(=O)c5ccc(N)cc5)cc4)c3)cc2)cc1	6.1*	0	7	0	-1	-14
N#Cc1c2ccc([N+](=O)[O-])cc2[n+]([O-])n1-c1ccccc1	1	-25	-3	0	x	x
CCOC(=O)CCCCC(=O)c1[nH]c(=O)[nH]c1CNc1ccc(Br)cc1	-2	3	27	1	x	x
c1ccc(CN2CCC(N3CCc4ccccc4C3)CC2)cc1	0	9	29	0	x	x
COc1ccc(COn2c(=O)c(-c3ccc(OC)cc3OC)[n+]([O-])c3ccccc32)cc1	0	7	7	0	x	x
Cc1c(C(=O)N2CCCC(C)C2)sc2ncn(Cc3ccccc3F)c(=O)c12 (stereo unspecified)	-1	-1	-3	0	x	x
COc1ccccc1CNC(=O)c1cnn2c(C)c(Cc3ccc(C)cc3)c(C)nc12	5.6*	-4	-7	0	0	12
CS(=O)(=O)Nc1ccc(-c2nnc(SCC(=O)Nc3ccccc3Cl)o2)cc1	1	-27	-5	0	x	x
CCOc1ccc(S(=O)(=O)N2CCN(C)CC2)cc1-c1nc2c(C(C)(C)C)nn(C)c2c(=O)[nH]1	5.1*	4	-6	0	0	9
O=C(Nc1cc(Oc2ccc3c(c2)CCC3)cc([N+](=O)[O-])c1)c1nn2c(C(F)(F)F)cc(-c3cccs3)nc2c1Cl	1	-10	13	1	x	x
COc1cccc(CNC(=O)CCS(=O)(=O)c2ccc3c(c2)SCC(=O)N3)c1	11*	2	12	0	0	-8
COc1cccc(C=C2C(=O)NC(=O)NC2=O)c1OCc1ccccc1Cl	3	0	5	0	x	x
CC(C)N(C)Cc1nnnn1CC(=O)NC1(c2ccccc2)CC1	8.3*	-1	10	0	0	3
C=CCOc1ccc(/C=C2\C(=O)NN(c3ccccc3)C2=O)cc1OC	5.3*	1	4	0	0	3
CC1CCCCC1NC(=O)C1c2ccccc2C(=O)N(C)C1c1cccs1 (stereo unspecified)	7.5*	-9	0	0	0	-7
CCCc1nnc(SCc2ccc(Cl)cc2)n1N	1	-1	-4	0	x	x
c1ccc(CCN2CCN(c3ccccc3)CC2)cc1	6.9*	-4	21	0	1	4
COc1cccc(-c2nc(SCC(=O)O)c3c(=O)n(C)c(=O)n(C)c3n2)c1	12*	7	18	0	0	1
CC(C)CN1C(=O)C(=O)N(CC(=O)NC2CCCc3ccccc32)C1=O (stereo unspecified)	0	-6	-11	0	x	x
O=C(Nc1cccc(C(=O)N2CCN(c3ccc(F)cc3)CC2)c1)c1ccccc1	5.6*	2	-5	1	1	0
COc1ccc(CN2CCCN(C)CC2)c(OC)c1	3	7	28	0	x	x
CCOC(=O)C1=C(C)N=c2s/c(=C\c3cccs3)c(=O)n2C1c1cccc([N+](=O)[O-])c1 (stereo unspecified)	-1	-1	5	0	x	x
c1ccc(-c2nnc(-c3ccccn3)nc2-c2ccccc2)cc1	3	8	15	-1	x	x

Screens: PubChem, The Scripps Research Institute Molecular Screening Center
